# aSyn UTR act – Activators working through SNCA 5'UTR binding (MLPCN); hit rate 7.1% among 300,000; alpha-synuclein 5'UTR reporter, activators screen; activity score, % (tested at 7.5 µM), hits read low; AID 1814; in the data active = activity score below about -60%
# Numbers without * were called inactive; + = active, no number. A selection follows.
SMILES,aSyn UTR act
Cc1cccc(Nc2nnc(SC/C(O)=C(\C#N)c3nc4ccccc4[nH]3)s2)c1C,-62.8*
CC(C)(C)n1cnc2cc(NC(=O)c3cccs3)ccc21,-133.6*
CCCc1nnc(NC(=O)c2cc3ccccc3o2)s1,-87.9*
O=C(COC(=O)c1ccccc1-n1cnnn1)c1ccc(Br)cc1,-94.7*
CC1CCC/C(=C\Nc2ccc(C(=O)O)cc2)C1=O (centres undefined),-120.5*
CCOC(=O)Cc1csc(/N=C/c2c(O)n(-c3ccc(C)c(C)c3)c(=O)c3ccccc23)n1,105.0
COc1ccc(-c2csc(-c3ccc(C(=O)O)cc3)n2)cc1,-160.5*
COc1ccccc1C(=O)Nc1ccc2c(c1)OCCO2,-124.3*
N#Cc1cnc2sc3ccccc3n2c1=N,-68.0*
O=C1C(Cl)=C(Nc2cccc(O)c2)C(=O)N1Cc1ccccc1,-68.8*
Cn1c(NCc2ccccc2Cl)nc2ccccc21,-163.8*
CCN(CC)c1ccc(NC(=O)C2CC3CCC2C3)cc1 (centres undefined),-68.4*
O=C(NCC1CCCO1)c1ccc(-c2ccccc2Cl)o1 (centres undefined),-115.3*
CC1C2CC(C/C2=N/NC(=O)c2cccs2)C1(C)C (centres undefined),-73.6*
COC(=O)c1ccc(NC(=S)Nc2ccccc2)cc1,-131.1*
COc1cc(C=O)ccc1OCCSc1ccc(C)cc1,-129.2*
O=C1c2ccccc2S(=O)(=O)N1CC1CC(c2ccc(Cl)cc2)=NO1 (centres undefined),-197.4*
CCOc1ccc(/C=N/NC(=O)c2ccoc2C)cc1OC,-110.1*
COc1ccc(NC(C)=O)cc1S(=O)(=O)Nc1ccccc1C(=O)NCCc1ccccc1,-127.6*
CCOC(=O)CSc1nc2ccc(N3CCOCC3)cc2c(=O)n1Cc1ccc2c(c1)OCO2,-81.9*
O=C(NCC(O)c1ccccc1)c1ccc(Cl)c(S(=O)(=O)N2CCCC2)c1 (centres undefined),-95.5*
CC1(C)CC(=O)C/C(=N/Nc2nc3ccccc3s2)C1,-66.8*
Oc1ccccc1C1=Nc2ncnn2C(c2ccccc2)C1 (centres undefined),-68.2*
Cc1ccc(C(=O)CCC2CCCC2=O)cc1 (centres undefined),-100.0*
Cc1cc(NCc2ccccn2)nc2ccccc12,-86.8*
SMILES,aSyn UTR act
CCCc1c(C(=O)N/N=C/c2ccc(OCc3ccccc3)c(OC)c2)nnn1-c1nonc1N,-147.9*
O=C(NCCc1ccccc1)c1cccc([N+](=O)[O-])c1,-77.2*
Clc1ccc(-c2nnc(-c3ccccc3)o2)cn1,-153.0*
CCOC(=O)c1c(C)oc2c1c(C(c1cccnc1)N1CCCCC1)c(O)c1ccccc12 (centres undefined),-145.5*
O=C(N/N=C/c1ccc(OCc2ccccc2)cc1)c1ccco1,-103.0*
O=C(Nc1ccc(Br)cc1)c1ccco1,-154.1*
c1ccc(-c2csc(N3CCCCCC3)n2)cc1,-139.0*
CN(C)CCCN(C(=O)c1sc2ccccc2c1Cl)c1nc2ccc(F)cc2s1,-98.8*
C=CCn1c(SCc2ccc(C#N)cc2)nnc1-c1cccc(OC)c1,58.3
O=C(NNC1=Nc2ccccc2SC1)c1ccc(Cl)cc1,96.2
CN1CCN(/N=C/c2ccc(N(c3ccccc3)c3ccccc3)cc2)CC1,70.6
CS(=O)(=O)N1N=C(c2ccccc2)CC1c1ccc2nccnc2c1 (centres undefined),-77.3*
COc1ccc2c(c1)CC/C(=C\C=C\c1ccccc1)C2=O,-63.6*
Cc1ccc(N=C/C(C(=O)C(F)(F)F)=C(\O)c2cccs2)cc1,-89.2*
CNC(=S)N/N=C/c1ccc2c(c1)OCCO2,-72.6*
Cc1ccc(/C=C2\SC(N3CCCCC3)=NC2=O)cc1,-175.6*
COCOc1ccc(-c2cc(=O)c3c(OCOC)cc(OCOC)cc3o2)cc1,-125.3*
CCOc1ccc(C(=O)N[C@H](C(=O)Nc2cccc(S(=O)(=O)N3CCCCC3)c2)C(C)C)cc1,75.6
Nc1nc(N2CCN(c3ccccn3)CC2)nc2ccccc12,-118.1*
CCN1CCN(Cc2ccc(OCc3ccccc3)cc2)CC1,-77.3*
Cc1ccc(NC(=O)CNCc2cccs2)c(Br)c1,-119.2*
O=C(/C=C/c1ccco1)Nc1ccc2c(c1)OCO2,-187.7*
Nc1cccc2c1C(=O)N(C(=O)/C=C/c1cccc(Br)c1)C2=O,-160.3*
O=C(NC1CC1)c1sc2cc(Cl)ccc2c1Cl,-96.6*
COc1ccccc1N1CCN(c2ccnc3cc(Cl)ccc23)CC1,86.6
SMILES,aSyn UTR act
CSc1ccc(-c2sc(Nc3ccccc3)n[n+]2-c2ccccc2)cc1,-98.0*
CCc1ccc(OCC(=O)Nc2ccncc2)c(Br)c1,-441.9*
O=C(Nc1nccs1)c1cccc(NC(=O)C(F)(F)F)c1,-85.7*
O=C(CN1CCCC1)Nc1nc(-c2ccc3c(c2)CCN3C(=O)c2ccccc2F)cs1,-123.5*
CC(=O)c1c(C)oc2ccc(N(C(C)=O)S(=O)(=O)c3ccc(Cl)c([N+](=O)[O-])c3)cc12,111.5
O=c1c2[nH]c3ccccc3c2ncn1CCC1=CCCCC1,-120.7*
O=C(/C=C/c1ccccc1Cl)c1ccc[nH]1,-342.9*
CC(=O)Nc1cccc2c1Cc1ccccc1-2,-159.4*
CCN1CCCC1CNC(=O)c1ccc2c(c1)NC(=O)/C(=C\c1ccc(C)cc1)S2 (centres undefined),74.1
Cc1ccc(-c2onc3ccc(C=O)cc23)cc1,-139.0*
CC(=C/c1ccco1)/C=N/N1CCN(c2ccccc2)CC1,-175.4*
CC1CCN(c2ccc(NC(=O)Cc3ccccc3)cc2)CC1,-82.5*
CN(C)c1ccc(-c2nn3c(-c4ccccc4Cl)nnc3s2)cc1,82.3
Cc1ccc(NC(=O)C2=NNC(=O)CC2)cc1F,-74.9*
COC(=O)c1ccc(/C=C2\Oc3ccccc3NC2=O)cc1,-109.8*
O=C(CSc1ccccc1)Nc1ccc(N2CCOCC2)cc1,-116.1*
Cc1cccc(/C(N)=N/OC(=O)c2cccs2)c1,-105.5*
c1cncc(-c2nc(NCCCn3ccnc3)c3ccccc3n2)c1,-66.4*
Cc1ccc2nc(NC(=O)CSCC(=O)OCC(=O)c3ccccc3)sc2c1,61.7
Cc1ccc2c(C)c(C(=O)Nc3cccnc3)oc2c1,-201.3*
O=C(/C=C/Nc1ccc(F)cc1)c1ccc(Br)cc1,-180.7*
CCOC(=O)C1=C(c2ccccc2)O/C(=C(/C#N)C(F)(F)F)S1,-63.5*
O=C(/C=C\c1ccccc1)Nc1ccc(NC(=O)c2ccco2)cc1,-66.8*
COc1ccc(NC(=O)c2ccc3ncsc3c2)cc1,-167.8*
O=C(NCc1ccco1)c1ccc(Cn2c(=O)c3ccccc3n(Cc3cccc(Cl)c3)c2=O)cc1,64.3
SMILES,aSyn UTR act
CCCc1cc(C(=O)NCC(C)C)no1,-105.6*
Cc1ccccc1-c1nc(-c2ccccn2)no1,95.0
Cc1cc(NC(=O)Nc2ccc(C)c(C)c2)no1,-122.7*
S=C(Nc1nc2c(s1)CCCC2)NC1CC1,-92.3*
CS(=O)(=O)c1ccc2nc(NC(=O)Nc3cccc(Cl)c3)sc2c1,-84.9*
COc1ccc(C(=O)Nc2cc(Cl)cc(Cl)c2)c(OC)n1,-113.7*
CC1=CC(C)(C)Nc2ccccc21,91.8
Cc1cccc(Nc2n[nH]c(C)c2[N+](=O)[O-])c1,-140.4*
COc1cccc(NC(=O)c2csc3c2CCCC3)c1,-133.8*
N=C1C(c2nc3ccccc3[nH]2)=C(O)CN1C1CCCCC1,-115.9*
Cn1c(NCc2ccco2)nc2ccccc21,-102.0*
Cc1ccc(-c2noc(-c3cc4ccccc4oc3=O)n2)cc1,-80.0*

# Compound activity from PubChem.
